Test systems include SR leukemia; RPMI-8226 leukemia; OVCAR-8 ovarian; OVCAR-5 ovarian; OVCAR-4 ovarian; SK-OV-3 ovarian; IGROV1 ovarian; OVCAR-3 ovarian; HS 578T breast; NCI/ADR-RES ovarian; T-47D breast; BT-549 breast; MDA-MB-435 melanoma; SW-620 colon; MCF7 breast; HCT-116 colon; HCC-2998 colon; KM12 colon.
Holding throughout (assay): NCI-60 one-dose screen, 48 h (100 = growth as untreated, 0 = no growth, -100 = all killed)
Common to all, as to details: 10 µM unless noted

Compounds without any hit were thinned out: in the full panel of roughly 83,000, 20% have a hit.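 Negative percent growth values reflect cell death: -40 means 40% of the cells present at the start died, and -100 means all died.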 Values without a mark were called inactive. The source made the active and inactive calls. The calls were made as follows: active = growth percent below 10; inactive = the rest.

Among the data in PubChem BioAssay (NCI) are growth values, retold here.

Consider `O=C(NCc1ccccc1O)c1cccc2ccccc12`, for which the growth in the experiment on SR leukemia is 64.9%; with RPMI-8226 leukemia, 38.6%; with OVCAR-8 ovarian, 89.8%; with OVCAR-5 ovarian, 108%; in the experiment on OVCAR-4 ovarian, 72.7%; in the experiment on SK-OV-3 ovarian it was 89.5%. In addition, the growth in the experiment with IGROV1 ovarian is 62%; in the experiment on OVCAR-3 ovarian it was 56.4%; with HS 578T breast, 66.5%; with NCI/ADR-RES ovarian, 79.2%; in the experiment on T-47D breast, 59.7%; in the experiment with BT-549 breast, 68.8%. Also, the growth in the experiment with MDA-MB-435 melanoma was 76.9%; in the experiment with SW-620 colon, 87.6%; with MCF7 breast it was 83.9%; in the experiment with HCT-116 colon, 69.1%; in the experiment on HCC-2998 colon, 89.9%; in the experiment with KM12 colon, 85%.

For the molecule `CCCCCCCCn1ccc2cc(NC(=O)Cn3cc(CN4CCN(CC)CC4)nn3)ccc21`, the growth in the experiment on SR leukemia is 2.27% (active); in the experiment with RPMI-8226 leukemia, -10.7% (active); in the experiment on OVCAR-8 ovarian, 83%; in the experiment with OVCAR-5 ovarian, 94%; with OVCAR-4 ovarian it was 81.5%; with SK-OV-3 ovarian, 99.6%. In addition, the growth in the experiment on IGROV1 ovarian was 88.6%; in the experiment on OVCAR-3 ovarian it was 66.8%; with HS 578T breast it was 86.2%; in the experiment with NCI/ADR-RES ovarian, 97.7%; with T-47D breast, 58.2%; with BT-549 breast it was 71.8%. In addition, the growth in the experiment on MDA-MB-435 melanoma was -84% (active); in the experiment on SW-620 colon, -43% (active); in the experiment on MCF7 breast, 38.9%; with HCT-116 colon, 61.8%; with HCC-2998 colon, -12.2% (active); with KM12 colon, 77.8%.

In the case of `Cc1ccc(O)c(NC(=O)c2ccc(CNc3ccnc(C(F)(F)F)c3)cc2)c1`, the growth was 36.4% in the experiment on SR leukemia; 15.2% in the experiment with RPMI-8226 leukemia; 69.6% in the experiment on OVCAR-8 ovarian; 76.9% in the experiment on OVCAR-5 ovarian; 53.1% in the experiment on OVCAR-4 ovarian; 82% in the experiment with SK-OV-3 ovarian. In addition, the growth is 51.4% in the experiment on IGROV1 ovarian; 140% in the experiment with OVCAR-3 ovarian; 85.4% with HS 578T breast; 50.3% in the experiment with NCI/ADR-RES ovarian; 82.3% in the experiment on T-47D breast; 52.3% in the experiment on BT-549 breast. Also, the growth in the experiment on MDA-MB-435 melanoma is 39.6%; in the experiment on SW-620 colon it was 87%; with MCF7 breast, 37.6%; in the experiment with HCT-116 colon, 66.4%; with HCC-2998 colon, 27.7%; with KM12 colon, 72.3%.

Regarding `COc1cc(/C=C2\CN(S(=O)(=O)c3ccc(C)cc3)C/C(=C\c3cc(CN4CCCCC4)c(O)c(OC)c3)C2=O)cc(CN2CCCCC2)c1O`, the growth is -14.6% (active) in the experiment on SR leukemia; -39.3% (active) in the experiment with RPMI-8226 leukemia; -66.4% (active) in the experiment on OVCAR-8 ovarian; -86.5% (active) in the experiment with OVCAR-5 ovarian; -72.7% (active) in the experiment on OVCAR-4 ovarian; 115% with SK-OV-3 ovarian. Besides, the growth with IGROV1 ovarian is -67% (active); in the experiment on OVCAR-3 ovarian it was -89.4% (active); in the experiment with HS 578T breast, -33.4% (active); with NCI/ADR-RES ovarian, -47.2% (active); with T-47D breast, 33.8%; with BT-549 breast it was -49% (active). The growth in the experiment with MDA-MB-435 melanoma is -82.6% (active); in the experiment with SW-620 colon, -77.5% (active); in the experiment on MCF7 breast, -74.4% (active); in the experiment with HCT-116 colon, -70.6% (active); with HCC-2998 colon, -87.2% (active); in the experiment with KM12 colon it was -85.2% (active).

For the molecule `O=c1oc2c(cnc3ccccc32)cc1-c1cccs1`, the growth in the experiment on SR leukemia is 103%; in the experiment with RPMI-8226 leukemia it was 103%; in the experiment on OVCAR-8 ovarian, 100%; in the experiment with OVCAR-5 ovarian it was 108%; with OVCAR-4 ovarian, 100%; in the experiment on SK-OV-3 ovarian, 106%. Also, the growth was 99.7% in the experiment with IGROV1 ovarian; 119% in the experiment with OVCAR-3 ovarian; 99% with HS 578T breast; 104% in the experiment on NCI/ADR-RES ovarian; 95.9% with T-47D breast; 96.9% in the experiment on BT-549 breast. Besides, the growth is 103% in the experiment on MDA-MB-435 melanoma; 103% with SW-620 colon; 98.1% with MCF7 breast; 91.1% in the experiment on HCT-116 colon; 117% in the experiment on HCC-2998 colon; 105% in the experiment with KM12 colon.

Take `Clc1nn2c(Cn3cnc4c(NCc5ccccc5)ncnc43)nnc2c2ccccc12`: the growth in the experiment on SR leukemia is 17.2%; with RPMI-8226 leukemia it was 37.7%; in the experiment with OVCAR-8 ovarian it was 33.2%; with OVCAR-5 ovarian, 74.2%; with OVCAR-4 ovarian, 37.9%; in the experiment with SK-OV-3 ovarian, -18.5% (active). Moreover, the growth with IGROV1 ovarian was 24.8%; in the experiment with OVCAR-3 ovarian, 45.8%; in the experiment with HS 578T breast, 40.1%; in the experiment on NCI/ADR-RES ovarian, 40.6%; with T-47D breast, 18.2%; with BT-549 breast, 25.8%. The growth is 30.6% with MDA-MB-435 melanoma; 48.2% in the experiment with SW-620 colon; 62.1% in the experiment on MCF7 breast; 21.9% in the experiment on HCT-116 colon; 56.1% in the experiment with HCC-2998 colon; 58.9% in the experiment on KM12 colon.

On to `CCCCn1sc(=O)n(Cc2ccc(CNC(=O)OCc3ccc4c(Br)cc(Br)c(O)c4n3)cc2)c1=O`, for which the growth in the experiment with SR leukemia is 5.73% (active); with RPMI-8226 leukemia it was 18.7%; with OVCAR-8 ovarian, 13.7%; in the experiment with OVCAR-5 ovarian, 52%; in the experiment with OVCAR-4 ovarian it was 51.7%; with SK-OV-3 ovarian, 34.6%. The growth is 15.7% in the experiment on IGROV1 ovarian; -0.408% (active) in the experiment with OVCAR-3 ovarian; 18.6% with HS 578T breast; 9.82% (active) in the experiment with NCI/ADR-RES ovarian; 69.9% in the experiment with T-47D breast; -16.2% (active) with BT-549 breast. Besides, the growth was -35.4% (active) with MDA-MB-435 melanoma; 24.5% in the experiment with SW-620 colon; 12% in the experiment on MCF7 breast; 7.95% (active) in the experiment with HCT-116 colon; 24.8% in the experiment with HCC-2998 colon; 2.42% (active) in the experiment on KM12 colon.

`COc1ccc(Cl)cc1Nc1nc(C(F)(F)F)ccc1C(=O)N/N=C/c1ccccc1Cl`: the growth with SR leukemia is -15.1% (active); in the experiment on RPMI-8226 leukemia, -56.6% (active); in the experiment with OVCAR-8 ovarian it was 11.2%; with OVCAR-5 ovarian, 22%; in the experiment with OVCAR-4 ovarian it was -18.3% (active); with SK-OV-3 ovarian, 11.7%. Also, the growth with IGROV1 ovarian is 4.17% (active); in the experiment on OVCAR-3 ovarian it was 1.6% (active); with HS 578T breast, 9.51% (active); in the experiment with NCI/ADR-RES ovarian it was 0.235% (active); with T-47D breast, -22.5% (active); in the experiment with BT-549 breast it was 13.3%. Further, the growth was 26.9% in the experiment with MDA-MB-435 melanoma; 7.18% (active) in the experiment on SW-620 colon; -8.68% (active) in the experiment on MCF7 breast; 14.2% in the experiment on HCT-116 colon; -11.2% (active) with HCC-2998 colon; 7.71% (active) with KM12 colon.
